{"source": "the supplement of paper PMC8728848", "binders": {"B1": {"name": "LEA (Lycopersicon esculentum) (protein)", "chain": "NEVFDVPMNETIGVESINASVGGYPRCGAQGDGGNCPSGMCCSVWGWCGKTYGYCAPQNCQKQCPAPYPEGRCGWQADGKSCPNGKCCSYGGWCGTTSDYCARQNCQKQCILPSPPPPPPPPPGFPRPECGLQKNGERCTKPGECCSIWGLCGATYKYCDPQHCQKQCSAPFPPGRCGWQADGRPCPTGQCCSFSGWCGTTSAHCTYPQCVSQCNDPRFPSSLNNRIQSFML"}}, "experiment_in_all_cases": "glycan array binding signal (z-score within array); higher = stronger binding", "settings_in_all_cases": "glycan notation: IUPAC condensed, linker removed", "key": {"Fuc(a1-2)Gal(b1-4)GlcNAc": {"target": "Fuc(a1-2)Gal(b1-4)GlcNAc", "procedure,_shortened": "(§1)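 Glycan array binding is given as a within-array Z-score, which can be read as non-binding when negative. The arrays, 3228 of them, came from the Consortium for Functional Glycomics database and were retained only where the protein sequence was available. Z-scores were averaged across arrays of the same protein sequence at different concentrations or buffers and across linkers.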"}, "[1]": {"target": "Fuc(a1-2)Gal6S(b1-4)Glc6S", "procedure,_shortened": "as §1"}, "[2]": {"target": "Fuc(a1-2)Gal6S(b1-4)GlcNAc", "procedure,_shortened": "as §1"}, "[3]": {"target": "Fuc(a1-2)[Gal(a1-3)]Gal(b1-4)GlcNAc", "procedure,_shortened": "as §1"}, "[4]": {"target": "Fuc(a1-2)[Gal(a1-4)]Gal(b1-4)GalNAc", "procedure,_shortened": "as §1"}, "[5]": {"target": "Fuc(a1-2)[GalNAc(a1-3)]Gal(b1-3)GlcNAc", "procedure,_shortened": "as §1"}, "[6]": {"target": "Fuc(a1-2)[GalNAc(a1-3)]Gal(b1-4)GlcNAc", "procedure,_shortened": "as §1"}, "[7]": {"target": "Fuc(a1-2)[GalNAc(a1-4)]Gal(b1-4)GlcNAc", "procedure,_shortened": "as §1"}, "[8]": {"target": "Fuc(a1-3)[Gal(b1-4)]GlcNAc(b1-4)Gal(b1-4)[Fuc(a1-3)]GlcNAc(b1-4)Gal(b1-4)[Fuc(a1-3)]GlcNAc", "procedure,_shortened": "as §1"}, "[9]": {"target": "Fuc(a1-3)[Gal3S(b1-4)]GlcNAc6S", "procedure,_shortened": "as §1"}, "Gal(a1-4)GlcNAc": {"target": "Gal(a1-4)GlcNAc", "procedure,_shortened": "as §1"}, "[10]": {"target": "Gal(b1-3)GalNAc(b1-3)Gal(a1-4)Gal(b1-4)Glc", "procedure,_shortened": "as §1"}, "[11]": {"target": "Gal(b1-3)[Neu5Ac(a2-6)]GlcNAc(a1-4)Gal(b1-4)Glc", "procedure,_shortened": "as §1"}, "[12]": {"target": "Gal(b1-4)GalNAc(b1-3)[Fuc(a1-2)]Gal(b1-4)GlcNAc", "procedure,_shortened": "as §1"}, "[13]": {"target": "Gal(b1-4)GlcNAc(b1-6)GalNAc", "procedure,_shortened": "as §1"}, "[14]": {"target": "Gal3S(b1-3)[Fuc(a1-4)]GlcNAc", "procedure,_shortened": "as §1"}, "Gal6S(b1-4)Glc": {"target": "Gal6S(b1-4)Glc", "procedure,_shortened": "as §1"}, "GalNAc(a1-3)GalNAc": {"target": "GalNAc(a1-3)GalNAc", "procedure,_shortened": "as §1"}, "[15]": {"target": "GalNAc(b1-3)Gal(a1-4)Gal(b1-4)GlcNAc", "procedure,_shortened": "as §1"}, "GlcNAc(b1-3)Gal": {"target": "GlcNAc(b1-3)Gal", "procedure,_shortened": "as §1"}, "[16]": {"target": "GlcNAc(b1-3)Gal(b1-3)GalNAc", "procedure,_shortened": "as §1"}, "[17]": {"target": "GlcNAc(b1-4)Gal(b1-4)GlcNAc", "procedure,_shortened": "as §1"}, "[18]": {"target": "GlcNAc(b1-4)GlcNAc(b1-4)GlcNAc(b1-4)GlcNAc(b1-4)GlcNAc(b1-4)GlcNAc", "procedure,_shortened": "as §1"}, "GlcNAc(b1-6)GalNAc": {"target": "GlcNAc(b1-6)GalNAc", "procedure,_shortened": "as §1"}, "Kdn(a2-3)Gal(b1-3)GlcNAc": {"target": "Kdn(a2-3)Gal(b1-3)GlcNAc", "procedure,_shortened": "as §1"}, "[19]": {"target": "Man(a1-2)Man(a1-2)Man(a1-6)[Man(a1-3)]Man", "procedure,_shortened": "as §1"}, "[20]": {"target": "Neu5Ac(a2-3)Gal(b1-3)GalNAc", "procedure,_shortened": "as §1"}, "[21]": {"target": "Neu5Ac(a2-3)Gal(b1-3)GalNAc6S", "procedure,_shortened": "as §1"}, "[22]": {"target": "Neu5Ac(a2-3)Gal(b1-4)GlcNAc(b1-3)Gal(b1-3)GlcNAc", "procedure,_shortened": "as §1"}, "[23]": {"target": "Neu5Ac(a2-3)Gal(b1-4)GlcNAc(b1-3)Gal(b1-4)[Fuc(a1-3)]GlcNAc", "procedure,_shortened": "as §1"}, "[24]": {"target": "Neu5Ac(a2-3)[GalNAc(b1-4)]Gal(b1-4)Glc", "procedure,_shortened": "as §1"}, "[25]": {"target": "Neu5Ac(a2-6)Gal(b1-4)GlcNAc(b1-2)Man(a1-3)[Neu5Ac(a2-6)Gal(b1-4)GlcNAc(b1-2)Man(a1-6)]Man(b1-4)GlcNAc(b1-4)GlcNAc", "procedure,_shortened": "as §1"}, "[26]": {"target": "Neu5Gc(a2-3)Gal(b1-4)[Fuc(a1-4)]GlcNAc", "procedure,_shortened": "as §1"}}, "note": "The entries come from a sample that favours the strongest signals as a whole.", "data": [{"binder": "B1", "values": [{"measurement": "glycan array binding signal (z-score)", "setting": "Fuc(a1-2)Gal(b1-4)GlcNAc", "value": 1.11}, {"measurement": "glycan array binding signal (z-score)", "setting": "[1]", "value": -0.512}, {"measurement": "glycan array binding signal (z-score)", "setting": "[2]", "value": -0.55}, {"measurement": "glycan array binding signal (z-score)", "setting": "[3]", "value": 2.51}, {"measurement": "glycan array binding signal (z-score)", "setting": "[4]", "value": 2.53}, {"measurement": "glycan array binding signal (z-score)", "setting": "[5]", "value": -0.547}, {"measurement": "glycan array binding signal (z-score)", "setting": "[6]", "value": 2.5}, {"measurement": "glycan array binding signal (z-score)", "setting": "[7]", "value": 2.62}, {"measurement": "glycan array binding signal (z-score)", "setting": "[8]", "value": -0.541}, {"measurement": "glycan array binding signal (z-score)", "setting": "[9]", "value": 0.546}, {"measurement": "glycan array binding signal (z-score)", "setting": "Gal(a1-4)GlcNAc", "value": -0.545}, {"measurement": "glycan array binding signal (z-score)", "setting": "[10]", "value": -0.547}, {"measurement": "glycan array binding signal (z-score)", "setting": "[11]", "value": -0.546}, {"measurement": "glycan array binding signal (z-score)", "setting": "[12]", "value": 2.17}, {"measurement": "glycan array binding signal (z-score)", "setting": "[13]", "value": 0.621}, {"measurement": "glycan array binding signal (z-score)", "setting": "[14]", "value": -0.518}, {"measurement": "glycan array binding signal (z-score)", "setting": "Gal6S(b1-4)Glc", "value": -0.518}, {"measurement": "glycan array binding signal (z-score)", "setting": "GalNAc(a1-3)GalNAc", "value": -0.553}, {"measurement": "glycan array binding signal (z-score)", "setting": "[15]", "value": 2.55}, {"measurement": "glycan array binding signal (z-score)", "setting": "GlcNAc(b1-3)Gal", "value": -0.567}, {"measurement": "glycan array binding signal (z-score)", "setting": "[16]", "value": -0.526}, {"measurement": "glycan array binding signal (z-score)", "setting": "[17]", "value": 1.96}, {"measurement": "glycan array binding signal (z-score)", "setting": "[18]", "value": 2.26}, {"measurement": "glycan array binding signal (z-score)", "setting": "GlcNAc(b1-6)GalNAc", "value": -0.545}, {"measurement": "glycan array binding signal (z-score)", "setting": "Kdn(a2-3)Gal(b1-3)GlcNAc", "value": -0.443}, {"measurement": "glycan array binding signal (z-score)", "setting": "[19]", "value": -0.296}, {"measurement": "glycan array binding signal (z-score)", "setting": "[20]", "value": -0.56}, {"measurement": "glycan array binding signal (z-score)", "setting": "[21]", "value": -0.466}, {"measurement": "glycan array binding signal (z-score)", "setting": "[22]", "value": -0.129}, {"measurement": "glycan array binding signal (z-score)", "setting": "[23]", "value": -0.542}, {"measurement": "glycan array binding signal (z-score)", "setting": "[24]", "value": -0.536}, {"measurement": "glycan array binding signal (z-score)", "setting": "[25]", "value": -0.502}, {"measurement": "glycan array binding signal (z-score)", "setting": "[26]", "value": -0.041}]}]}
